# High-throughput results: PubChem, Buhrlage Lab, Dana-Farber Cancer Institute and Novartis Institutes for BioMedical Research (Cambridge, Mass)
# USP30 inh = inhibitors of human USP30 deubiquitinase; 5.3% of 47,000 active; inhibition, % at 25 µM; purified USP30, Ub-rhodamine cleavage fluorescence
# USP17 inh = human USP17-like deubiquitinase inhibition. A8MUK1. purified USP17, Ub-rhodamine cleavage fluorescence, 3 h. inhibition, % at 50 µM. 6.5% of 47,000 active
# Target sequence (A8MUK1 whole entry, looked up): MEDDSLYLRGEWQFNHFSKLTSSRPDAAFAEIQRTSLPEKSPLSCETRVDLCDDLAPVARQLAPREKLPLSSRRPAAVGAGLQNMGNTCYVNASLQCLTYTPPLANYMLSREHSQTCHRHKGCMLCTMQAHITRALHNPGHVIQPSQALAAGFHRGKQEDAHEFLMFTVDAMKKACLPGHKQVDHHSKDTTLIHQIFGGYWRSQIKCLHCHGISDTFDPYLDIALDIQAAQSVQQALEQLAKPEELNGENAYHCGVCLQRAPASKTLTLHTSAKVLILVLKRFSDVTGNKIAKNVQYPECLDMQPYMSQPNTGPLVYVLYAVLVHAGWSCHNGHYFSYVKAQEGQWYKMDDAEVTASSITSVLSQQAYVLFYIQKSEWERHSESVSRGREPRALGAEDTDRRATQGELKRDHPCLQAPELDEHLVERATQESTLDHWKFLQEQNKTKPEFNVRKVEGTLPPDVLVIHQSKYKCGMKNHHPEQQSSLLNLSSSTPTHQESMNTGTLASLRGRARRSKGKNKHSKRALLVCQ
# A number is an active result; i = inactive; nt = no result shown. In the library only some 9.6% were active in any assay of this set; here they are far more common. Cut-off read from the data, not from the text of the source: active = inhibition above about 30%; inactive = the rest.
SMILES,USP30 inh,USP17 inh
Cc1ccc(Cn2cc(-c3noc(C(=O)Nc4cc(F)ccc4F)n3)nn2)cc1,i,i
O=C(Nc1c2c(nn1-c1ccc(F)cc1)CS(=O)(=O)C2)C1CCCCC1,i,i
CC(C(=O)NCc1ccc2c(c1)OCO2)N1CCN(c2ccc(O)cc2)CC1 (stereo not drawn),i,73
CCOc1ccccc1CNC(=O)CCCN1C(=O)C(c2ccccc2)Oc2cccnc21 (stereo not drawn),i,i
Cc1cccc(CNC(=O)c2cnc3sc4c(n3c2=O)CCCC4)c1,37,i
CCCS(=O)(=O)Nc1ccc(-c2ccc3nnc(C)n3n2)cc1,i,i
COc1ccc(-c2nn3c(c2C)NC(=O)CC3C(=O)Nc2ccc3c(c2)OCO3)cc1 (stereo not drawn),38,i
COc1ccc(-c2[nH]c3ncccc3c2CN2CCN(C)CC2)cc1,i,i
CC(=O)C1=C(C)Nc2nc3ccccc3n2C1c1ccc(O)cc1 (stereo not drawn),i,35
O=C(c1ccncc1)N1CC[C@@H]2CN(CCc3ccccc3)S(=O)(=O)[C@@H]2CC1,i,i
COc1ccc(-c2cn(-c3ccc(C)cc3)c(=O)n2CC(=O)Nc2cccc(F)c2)cc1,i,i
COc1ccc([N+](=O)[O-])cc1NC(=O)COC(=O)C1CCCN1S(=O)(=O)c1ccc(Cl)cc1 (stereo not drawn),35,i
COc1cc(C2=NO[C@]3(C(=O)Nc4ccccc43)[C@H]2C(=O)c2ccccc2)ccc1OCC#N,i,i
Cn1c(=O)c(C(=O)Nc2ccc(F)cc2)cc2cccnc21,i,i
CCN(CC)c1ccc(NC(=O)c2cnn3c(C(F)F)cc(-c4ccc(OC)cc4)nc23)cc1,i,i
COc1ccc(NC(=O)COc2cccc(-c3noc(-c4ccco4)n3)c2)cc1,i,i
CO[C@H]1/C=C/C=C\C=C\C[C@@H](OC(=O)[C@H](C)NC(=O)C2CCCCC2)[C@H](C)[C@@H](O)/C(C)=C\CCC2=CC(=O)C=C(NC(=O)C1)C2=O,i,46
COc1cc(CNc2ccc(C(=O)O)cc2)ccc1OCc1ccccc1Cl,i,i
CC(NC(=O)C1CN(S(C)(=O)=O)c2ccccc2O1)c1ccccc1 (stereo not drawn),i,i
Cc1cc(N2CCN(C(=O)CCc3ccccc3)CC2)nc2nncn12,i,i
CC(=O)C1=C(C)Nc2nc3ccccc3n2C1c1cccs1 (stereo not drawn),49,38
Cc1ccccc1-c1nc(NC(=O)COc2ccc(F)cc2)no1,35.5,i
CC(C)CCn1c(=O)c2ccccc2n2c(CCC(=O)NCC3CCCO3)nnc12 (stereo not drawn),i,i
COC(=O)CSc1nnc(-c2ccccc2O)n1Cc1ccccc1,i,i
CCc1cccc(C)c1NC(=O)Cn1c(C(C)NC(=O)c2ccc(C)cc2)nc2ccccc21 (stereo not drawn),53.8,61.0
SMILES,USP30 inh,USP17 inh
Cc1cc(N2CCN(c3ncccn3)CC2)nc2ccc(NC(=O)/C=C/c3ccccc3Cl)cc12,i,51.4
CC1CC(=O)c2c(cc3c(-c4c(O)cc(O)c5c(O)c6c(cc45)OC(C)CC6=O)c(O)cc(O)c3c2O)O1 (stereo not drawn),i,88
COc1ccc(-n2nnc(C(=O)Nc3ccccc3)c2N)cc1,i,51
O=S1(=O)[C@H]2C[C@@H]3CNC[C@@]2(CN1Cc1ccc(Cl)cc1)O3,i,i
CCCn1cc(C(=O)NCc2ccc(C)cc2)c2nn(-c3ccccc3)c(=O)c-2c1,i,i
O=C(CCc1cccnc1)N1CCCC2(CCCN2Cc2ccc(Cl)cc2)C1 (stereo not drawn),i,i
CC1OC2CC(O)C1(O)C1=C2C(O)=C(C(N)=O)C(=N)C1=O (stereo not drawn),i,62.5
O=C(Nc1ccc(F)cc1)C1CCN(c2nc3nc[nH]c(=O)c3s2)CC1,i,i
Cc1cc2c3c([nH]c2cc1S(=O)(=O)NCc1ccc(F)cc1)CCCC3=O,i,i
Cc1nn(-c2ccc(F)cc2)cc1-c1noc(C(=O)NCc2ccccn2)n1,85.3,nt
N#Cc1ccc(C(=O)Nc2ccc([C@H]3OCC(=O)N[C@@H]3CO)cc2)cc1,34.7,32.7
CC1Oc2ccccc2N(Cc2nc(-c3ccccc3)no2)C1=O (stereo not drawn),i,39.7
O=S(=O)(O)c1cc2cc3ccccc3cc2[nH]1,i,61
CC(Oc1nncc2ccccc12)C(=O)Nc1ccc(Cl)cc1Cl (stereo not drawn),72,67
CSc1cccc(NC(=O)N2Cc3cccn3-c3ccccc32)c1,i,i
COc1ccc(Cc2nnc3sc(-c4cnccn4)nn23)cc1OC,i,i
COC(C(=O)[C@@H](O)[C@@H](C)O)C1Cc2cc3cc(O[C@@H]4CC(O[C@@H]5CC(O)[C@@H](OC)C(C)O5)[C@@H](OC(C)=O)C(C)O4)cc(O)c3c(O)c2C(=O)C1O[C@H]1CC(O[C@H]2CC(O[C@H]3CC(C)(O)[C@@H](OC(=O)C(C)C)C(C)O3)[C@H](O)C(C)O2)[C@H](O)C(C)O1 (stereo partly drawn),i,i
NC(=O)C1CCN(C(=O)c2ccc3c(=O)n(CCc4ccccc4)c(=O)[nH]c3c2)CC1,i,i
Cc1ccc(NC(=O)Cn2cc(S(=O)(=O)N3CCOCC3)ccc2=O)cc1,i,i
COc1cc2[nH]c(=O)n(Cc3ccc(C(=O)N4CCN(C5CCCCC5)CC4)cc3)c(=O)c2cc1OC,33.2,i
COc1ccc(C(N)=O)c(OCc2noc(-c3ccccc3Cl)n2)c1,i,i
CCN1C(=O)c2ccccc2C(=O)[C@@]2(C)CN(C)C[C@@H]12,i,i
CCC(=O)N1CCc2cc(Br)c(S(=O)(=O)CCC(=O)N3CCN(C(=O)c4ccco4)CC3)cc21,i,i
CCC(CC)C(=O)N1CCC(c2nc3c(nnn3Cc3ccc(C)cc3)c(=O)[nH]2)CC1,i,i
COc1cc2c(cc1OC)CN(Cn1cnc3ccccc31)CC2,i,i
SMILES,USP30 inh,USP17 inh
CCc1cccc(C)c1NC(=O)c1cc(-c2ccccn2)nc2ccccc12,i,i
CC(=O)c1cccc(NC(=O)c2ccc(N3CCCCC3)nn2)c1,56.8,49.3
CC(=O)Nc1ccc(S(=O)(=O)Nc2ccc(OCc3ccccc3)cc2)cc1,i,i
CNc1cc(C2CCCN2C(=O)c2noc3c2CCCC3)nc(C)n1 (stereo not drawn),i,i
COc1ccc(-c2cc3c(=O)n(CC(=O)NCCCN4CCCC4=O)ncn3n2)cc1,i,i
Cn1c(=O)cc(C(=O)Nc2ccccc2Br)[nH]c1=O,i,i
CCn1c(SCC(=O)N2CCc3ccccc32)nnc1C1CC1,nt,i
c1csc(CNc2nnc(-c3nc(C4CC4)no3)c3ccccc23)c1,i,i
Cc1nc(SCc2ccc(Cl)cc2Cl)c2oc3ccccc3c2n1,i,i
O=C(COC(=O)C1(c2ccc(Cl)cc2)CCCC1)c1ccc2c(c1)OCCO2,i,i
CCOc1ccccc1NC(=O)C(=O)c1cn(CC(=O)N2CCCCC2)c2ccccc12,39.8,i
N#Cc1ccccc1OCC(=O)NC1CCCc2ccccc21 (stereo not drawn),i,i
COc1ccc(S(=O)(=O)N2CCOCC2)cc1NC(=O)COc1ccc([N+](=O)[O-])cc1,i,i
COc1ccc(/C=C(\C#N)c2cccs2)c(OC)c1OC,i,i
O=c1[nH]c(C2CCN(S(=O)(=O)c3ccc(S(=O)(=O)NC4CCCC4)cc3)CC2)nc2c1nnn2Cc1cccc(Cl)c1,59,i
O=C(Nc1ccc(F)cc1F)c1ccc(-c2nc(-c3ccc(F)cc3)cs2)cc1,i,i
Cc1noc(-c2cccn2Cc2cccc(F)c2)n1,i,i
CCn1cc2c(n1)C(COC)CN(C(=O)c1cc(C)nn1CC)C2 (stereo not drawn),54.4,64.5
Cc1cccc(OCC(=O)Nc2nc3c(s2)CCCC3)c1,i,i
